The full ranking holds about 25,000 sequences; the median of “ln(normalized median fluorescence intensity)” is about 9.7, and the highest 2% start at about 11. What follows is part of a selection rich in the highest values, with near analogues and random picks from the rest.

The assay has as its system PfAP2-HC AP2 domain (GST-tagged). Kind of assay: gcPBM binding intensity (ln(normalized median fluorescence intensity)); higher = stronger DNA binding. The method in brief: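 Probes on an Agilent 4 × 180k array were primer-extended, double-stranded and 36 bp long, taken from intergenic genomic regions, with negative controls added. GST-tagged P. falciparum DNA-binding domains from E. coli, about 25 μg on average, were applied to the array for 1 h in 1× PBS containing 1% milk, 0.2 mg/ml BSA, 0.5% salmon testes DNA and 0.03% Triton X-100. Binding intensity, obtained after Alexa488 anti-GST antibody detection and a 488 nm scan, is the highest Masliner-normalised natural-log median intensity across replicate spots of either probe orientation.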
Take “ACACATAAATGTATATATATATAAATATATGTATGT [CACACA_negctrl_site1532]”: the “gcPBM binding intensity (ln)” value is 9.82.
With TAAGATATAAAAAATGTGCACATTAAAGTATTAATT the figure was 9.86.
For “AGCATATTATCATATTGTACATATTATAATATATAT [XGTACX_site3907]”, the “gcPBM binding intensity (ln)” value worked out at 9.69.
Turning to “TAAATATATGCATATACACACAACAAAAAAATATAT [CACACA_site2341]”, the “gcPBM binding intensity (ln)” value turned out to be 10.1.
With “AAATTATAATATAATACACACATAAAAAAAAAAAAA [CACACA_site7]” the figure was 9.79; with “TAAAACAAAATAACATGTACAAAAAAAAAAAAAAAA [XGTACX_site2915]”, 9.24; with “TATATAGGTATATATACACACAACGGTTATAAATAT [CACACA_site4759]”, 9.94.
With TATTATTATTTTATGGTGCAAAAAAAAAAAAAAAAA the figure was 8.83.
With “TGGGATAGATCATTTACACACACAAAAAAAAAAAAA [CACACA_site2140]” the figure was 9.89.
As to “AATTTGTTGAAACACACACACACATACATATATATA [CACACA_site2287]”, the “gcPBM binding intensity (ln)” value was found to be 11.3.
With “TACAAATATGGACACACACACATATATATATATATA [CACACA_site4488]” the figure was 11.3.
With “GATGTTGCAAAATTCTGTACATATAAATGTATACAT [XGTACX_site5009]” the figure was 9.64.
With “CACAAGAAAATTCACACACACACATATATATATATA [CACACA_site3880]” the figure was 10.9.
As for “TCTTTTTAAATATATACACACCGTGTCTACAGATAC [CACACA_site5784]”, the “gcPBM binding intensity (ln)” value worked out at 9.88.
With “TATACACCCGGACACACACACATATATATATATATA [CACACA_site5030]” the figure was 10.3; with “GTAATGAAACATTGCACACATATAATAATATAATAT [CACACA_site1422]”, 9.84.
Consider “TAAATACAGACATATACACACATATATATATATATA [CACACA_site4382]”, for which the “gcPBM binding intensity (ln)” value was 9.75.
As to “TTGTTAGAGTATATTGAAAGGATAACCTTTTTTTAT [XGTACX_negctrl_site122]”, the “gcPBM binding intensity (ln)” value was determined as 9.43.
With “AATACAATTTTTAACACACACACAATAATACAGATA [CACACA_site4823]” the figure was 11.2; with “ACCTAAAATAACTACACACACATAAAAAAAAAAAAA [CACACA_site2529]”, 10.2.
With “AGATACAAGCACTATAGTACACATACTAAAAATATA [XGTACX_site5849]” the figure was 9.73; with “AAAAAAAATATAAGTGGTACTCACATAAAGACATAT [XGTACX_site3709]”, 9.93; with “AAGCATACATCAAGCACACACACACCCACAGAGACA [CACACA_site4362]”, 10.5.
With “AAAAATGAATTATTTTGTACATATATATATATATAT [XGTACX_site3410]” the figure was 9.74; with “CAATATATTTGATTTACACACTTACAATGTATATAA [CACACA_site2994]”, 9.55.
With “TTTTTTTTTTTTTTTGCACACACATTGAATTATTAT [CACACA_site198]”, the “gcPBM binding intensity (ln)” value was found to be 9.96.
With “AAAATAAAATAAAACACAAAAAAATAAAACAAAATA [CACACA_negctrl_site16]” the figure was 9.78; with “TAAAGAATATTATAAACACACACTTTATAAAGAATT [CACACA_site114]”, 9.91.
Regarding “ATGCACTCATTGTGCACACGCATATTACGAAAAGAA [CACACA_site2638]”, the “gcPBM binding intensity (ln)” value stood at 9.86.
With “ATAGTATACAGACACACACACACACCGATATATATA [CACACA_site8511]” the figure was 10.7; with “GTTAATTGAAGATTCACACATAAATATATATATAAT [CACACA_site5482]”, 9.61; with “AAACAAAAAATTTAAAGTACAAAAATTATGATTGTT [XGTACX_site465]”, 9.62.
With “GAGATAAAATAAAACACACACATATATTTATATAAC [CACACA_site7098]” the figure was 10.9; with “AAAAAAAAAAAATGTGCACACGCGTACAGACAAAAA [CACACA_site2005]”, 10.3; with “AAAACAGACAAACACACACACACATATATATATATA [CACACA_site3393]”, 10.6.
With “AGTATACTCGGACACACACACACATATATATATATA [CACACA_site5031]” the figure was 11.7; with “AAAAAATAGTGGTATGCATGTCCCTTGTATTTTCTT [TGCATGCA_site587]”, 9.63; with “TATCCATATTTGTTCACACACACACCCATTTATATA [CACACA_site3571]”, 11.
As to “ATAATCCTTAGACACACACACACACGAATAAATAAA [CACACA_site6364]”, the “gcPBM binding intensity (ln)” value turned out to be 11.3.
With “ATCAAATAATAGCAAACACACAAAAAATAAAAAAAA [CACACA_site4146]” the figure was 9.93; with “TATAAATTAATGACATGTACATAAAAGTATAGATGT [XGTACX_site6534]”, 9.95.
With “AAAAAAAAAAAAAAAACACACACATACACCCAAAAA [CACACA_site7910]” the figure was 10.5; with “GAAGTATTATTAAAGCTGCACTTTTCTAAAATAAAC [GTGCAC_site9429]”, 9.5; with “TAAATACAGACATACACACATACACCCACATATATA [CACACA_site547]”, 10.3.
With “GAAATAATTTCATATACACACATATACATACATACA [CACACA_site1358]” the figure was 9.95.

(Values after the supplement of paper PMC11417369.)
